TTR transcr act: TTR transcription activators in neuroblastoma reporter cells, primary screen, cell-based, luminescence, SH-SY5Y, TTR promoter Gaussia luciferase | 100% = recombinant luciferase protein wells | activation, % at 16.7 µM | 1.3% of 92,000 active;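 active = activation above the mean of all tested compounds plus 3 SD, cut at about 9.5% in these data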;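 note: cells exposed to compounds for one day before reading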
HuH7 TTR inh: TTR promoter reporter inhibitors in hepatoma cells, counter-screen for TTR transcription activator project, cell-based, luminescence, HuH7 hepatoma; shares compounds with TTR transcr act; HuH7 TTR promoter-Gaussia luciferase reporter; inhibition, % at 16.7 µM; 4% of 1,100 active; AID 1117279, 2014;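 active = average inhibition above the solvent-only control wells' mean plus 3 SD, cut at about 15% in these data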;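 note: inhibitors lower well luminescence so higher value means more inhibition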
TTR up confirm: TTR transcription activators, retest, confirmation, cell-based, luminescence, SH-SY5Y, triplicate | 1,100 tested, under 10 active | activation, % at 16.7 µM | SHSY5Y TTR promoter Gaussia luciferase; 100% = purified Lucia enzyme wells, no cells | shares compounds with TTR transcr act | AID 1117280, 2014;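 active = mean activation above a set limit taken from the earlier primary screen, cut at about 11% in these data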
Numbers stand for hits; n = inactive. Only a selection was taken, and hits are over-represented in it overall.

SMILES	TTR transcr act	others
O=C(NCCc1ccccc1)OCc1cn(Cc2cc(F)cc(F)c2)nn1	n
CCOC(=O)C1CCN(C(=O)CN(c2ccc(Cl)c(C(F)(F)F)c2)S(C)(=O)=O)CC1	n
O=C(Cn1cnc2c(nnn2Cc2ccc(F)cc2)c1=O)NCc1ccc(F)cc1	n
COc1cccc(NC(=O)N2CCN(c3nc(-c4cccc(OC)c4)cs3)CC2)c1	n
COc1ccc(-c2noc3c2-c2nc(C(C)C)sc2CC3)cc1	n
CC1CN(C(=O)CSc2nnc(CNC(=O)c3ccc(S(=O)(=O)N(C)C)cc3)o2)CC(C)O1 (configuration not stated)	n
O=[N+]([O-])c1cc(Cl)ccc1-c1nc(-c2ccncc2)no1	10	HuH7 TTR inh=n;TTR up confirm=n
O=C(NCCN1C(=O)S/C(=C\c2cccs2)C1=O)c1ccco1	n
O=C(Nc1ccccc1Cl)c1ccc(S(=O)(=O)N2CCOCC2)cc1	n
COc1ccc(S(=O)(=O)n2c(N)nc3ccccc32)cc1	n
CN(CCc1ccccc1)C(=O)c1ccc(NC(=O)Cc2ccc(NC(=O)C3CCN(C(=O)C4CCC4)CC3)cc2)cc1	n
C=CCNCCCCOc1ccc(OCc2ccccc2)cc1	n
C#CCOCCOCCOCCNc1nc(N2CCN(C(=O)[C@H](CCCN=C(N)N)n3cc(C(N)[C@@H](C)CC)nn3)CC2)nc(N2CCN(C(=O)[C@H](CCCCN)n3cc([C@@H](N)CC(N)=O)nn3)CC2)n1 (some centres not stated)	n
CC1(C)OC2OC(C3COC(=O)O3)C(OC(=O)c3ccccc3)C2O1 (configuration not stated)	25	HuH7 TTR inh=n;TTR up confirm=n
Cc1nnc(SCC(=O)NN2C(=O)NC3(CCCCC3)C2=O)s1	11	HuH7 TTR inh=n;TTR up confirm=n
CCCCn1c(N)c(N(CC(C)C)C(=O)c2cc3ccccc3cc2OC)c(=O)[nH]c1=O	n
Cc1ccccc1CSc1nnc(C)c(=O)[nH]1	n
Cc1cc(NC(=O)C(C)SCC(=O)OC(C)C(=O)Nc2ccc(F)cc2Cl)no1 (configuration not stated)	12	HuH7 TTR inh=n;TTR up confirm=n
Cc1cc(C(=O)OCC(=O)Nc2cccc(S(=O)(=O)N3CCOCC3)c2)c(C)o1	n
COc1ccc(/C=C(/C#N)C(=O)Nc2cc(C)ccc2C)cc1C(=O)O	n
Clc1ccccc1-c1nc(-c2ccncc2)no1	n
O=C(Cc1ccc(Cl)cc1)Nc1cccc(-c2nnc(-c3ccco3)o2)c1	n
NC(=S)c1ccc[n+]([O-])c1	n
O=C(c1ccc(F)cc1)N1CCC(C(=O)N2CCN(c3ncccn3)CC2)CC1	n
CC(C)=CCC[C@H](C)C[C@@H]1CC2=C(C(=O)OC(C)(C)O2)[C@H](c2ccc(F)cc2)O1	n
SMILES	TTR transcr act	others
COc1ccccc1CNC(=O)c1ccc2c(=O)n(CC3CCCO3)c(=S)[nH]c2c1 (configuration not stated)	n
O=C(NCCc1ccccc1)OCc1cn(Cc2ccccc2Cl)nn1	n
N/C(=N\OC(=O)c1ccccc1)C(C(=O)NOC(=O)c1ccccc1)C1CCCCC1 (configuration not stated)	n
CCOCCCNS(=O)(=O)c1ccc(OC)c(Cl)c1Cl	12	HuH7 TTR inh=n;TTR up confirm=n
Cc1c(-c2ccc(Cl)cc2)[n+](=O)c2c(n1[O-])CCCC2	n
O=C1N2CCc3ccccc3C2CS(=O)(=O)N1Cc1ccc(F)cc1 (configuration not stated)	n
O=C(CCN1C(=O)c2ccccc2C1=O)CN1CCOCC1	n
C[C@@H](NS(=O)(=O)c1c(F)cccc1F)c1ccccc1	n
CN1C(=O)[C@H]2[C@@H](c3ccccc3)N[C@]3(CCCN(Cc4ccc(F)cc4)C3=O)[C@H]2C1=O	n
CC(C)C[C@@H](CNCC(=O)[C@H](CC(C)C)NC(=O)c1[nH]cnc1C(=O)N[C@H](CN)CC(C)C)NC(=O)c1nc[nH]c1C(=O)N[C@@H](CC(=O)O)C(=O)O	n
COc1ccc(/C=N/Nc2ccccc2)cc1Cn1nc(C)c([N+](=O)[O-])c1C	13	HuH7 TTR inh=n;TTR up confirm=n
CCN1CCN(c2nc(-c3ccccn3)nc3ccccc23)CC1	11	HuH7 TTR inh=n;TTR up confirm=n
Cc1cccc(OCC(=O)OCC(=O)c2c(N)n(C)c(=O)n(C)c2=O)c1C	n
CC(C)COc1ccc(CNC(=S)N/N=C/c2ccc([N+](=O)[O-])cc2)cc1	11	HuH7 TTR inh=n;TTR up confirm=n
CCC(CC)C(=O)Nc1cc(=O)n(C)c(=O)n1C	n
CCC(CC)c1nnc(NC(=O)CCN2C(=O)c3ccccc3C2=O)s1	15.4	HuH7 TTR inh=n;TTR up confirm=n
COc1ccccc1NS(=O)(=O)c1cccc(NC(=O)CCNC(=O)c2ccccc2OC)c1	n
CCOc1ccccc1C(=O)NCC(=O)OCC(=O)N1CCCC1	n
c1ccc(-c2ccccc2OCCCCn2ccnc2)cc1	n
CCN(C[C@H]1N[C@@](CC)(C(=O)OC)[C@H]2C(=O)N(Cc3ccccc3)C(=O)[C@@H]12)C(=O)c1ccc(C)cc1	n
CC1(C)C=C2C(N(CC3CC3)C(=N)N2C(=O)OCc2ccccc2)n2c(=O)n(-c3ccccc3)c(=O)n21 (configuration not stated)	n
COc1ccccc1C1=NOC(Cn2c(NCC3CCCO3)nc3c2c(=O)n(C)c(=O)n3C)C1 (configuration not stated)	n
C[C@H](NS(=O)(=O)c1ccc([N+](=O)[O-])cc1)C(=O)NCCNC(=O)[C@@H](C)NS(=O)(=O)c1ccc([N+](=O)[O-])cc1	n
Cc1ccc(CNC(=O)O[C@H]2CC[C@@]34CCCN3C(=O)CCC[C@H]4C2)cc1	n
CCOC(=O)C1=CN(Cc2cccc(F)c2)S(=O)(=O)N(C)C1c1ccc(F)c(Cl)c1 (configuration not stated)	n
SMILES	TTR transcr act	others
COc1ccc(C2/C(=C(/O)c3ccc(F)cc3)C(=O)C(=O)N2CCCN(C)C)cc1 (configuration not stated)	12	HuH7 TTR inh=n;TTR up confirm=n
COc1cccc2cc(C(=O)Nc3ccc(S(=O)(=O)NCC4CCCO4)cc3)c(=O)oc12 (configuration not stated)	n
CN(C)C(CNC(=O)c1ccc(S(=O)(=O)N(C)C)cc1)Cc1ccccc1 (configuration not stated)	n
CC(=O)OC(Cn1nc(C)cc1C)c1ccccc1 (configuration not stated)	10.1	HuH7 TTR inh=n;TTR up confirm=n
O=C(NCc1ccncc1)[C@@H]1CCCN1C(=O)[C@@H]1CCCN1C(=O)c1cccc2ccccc12	n
CCN(C[C@H]1N[C@@](Cc2ccccc2)(C(=O)OC)[C@H]2C(=O)N(Cc3ccccc3)C(=O)[C@@H]12)C(=O)c1ccccc1	n
CCc1nnc(NC(=O)c2cccc(S(=O)(=O)N3CCc4ccccc43)c2)s1	15	HuH7 TTR inh=n;TTR up confirm=n
O=C(O)c1cc(S(=O)(=O)N2CCN(S(=O)(=O)c3ccc4ccccc4c3)CC2)ccc1Br	n
O=C(NC(=O)c1csnn1)Nc1ccccc1Cl	n
CC(C)CNS(=O)(=O)c1ccc(Br)cc1N1CCC[C@@H]1CO	n
COC(=O)[C@]12C[C@H](CC(=O)NCCc3ccccc3OC)C(=O)N(Cc3ccc(Cl)cc3Cl)C1=C[C@H](C1CCCC1)O[C@@H]2C	n
Cc1nn(C)c(C)c1NC(=O)COc1ccc(Cl)cc1Br	n

Source: PubChem BioAssay
